Here are results for 38 compounds from PubChem BioAssay (Tox21).

Where “and” joins values, the source holds several entries; their conditions need not be identical. Equal values may be shown once. Records with an inconclusive call do not appear. A call without a number means that no potency is given here. The source holds several records for some structures; these can differ, active in one and inactive in another. Calls of active or inactive are those of the source. Calls come from the whole dose curve; as a rule, active = well fitted activation curve with a large enough effect in the repeat runs; inconclusive = weak or mixed curves; inactive = flat fitted curve, though single readings scatter.
Note: nearly all actives have a fitted effect of over 45% in size.
Potency is the fitted concentration of half-maximal effect.

One assay in a line: A CellTox Green Cytotoxicity Assay to monitor cytotoxicity in HEK293 cells - 24 hour (AID 1224875). The settings on record: CellTox Green fluorescence; series mostly up to 76.8 µM; activity change: at the top concentration. In outline: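 Nonlytic real-time cytotoxicity: HEK293 + CellTox Green reagent plated, 5 h preincubation, pintool compound addition (23 nL in DMSO), 37 C for 40 h, fluorescence measured at successive time points.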
As to `O=[N+]([O-])/N=C1\NCCN1Cc1ccc(Cl)nc1`, the Potency entry is “inactive”. Same read-out and setting: in the case of `CC(C)(c1ccccc1)c1ccc(O)cc1` it was 21.7 µM (active) and 43.6 µM (active); in that of `CC1CC(=O)O1` (stereo unspecified), “inactive”. Same read-out and setting: in the case of `CCOS(=O)(=O)OCC` it was “inactive”.

Take `CCCCC(C#N)(Cn1cncn1)c1ccc(Cl)cc1` (stereo unspecified): the Potency result is “inactive”.

In the case of `COP(=S)(OC)Oc1ccc(S(=O)(=O)N(C)C)cc1`, the Potency entry is “inactive”. On the same count and under the same terms, the entry for `CC(C)(O)C(=O)Nc1ccc([N+](=O)[O-])c(C(F)(F)F)c1` is “inactive”; for `Brc1ccc(Br)cc1` it is “inactive”.

The nature of another assay: A CellTox Green Cytotoxicity Assay to monitor cytotoxicity in HepG2 cells - 16 hour (AID 1224876). The settings on record: CellTox Green fluorescence; series mostly up to 76.8 µM; cytotoxicity increase: at the top concentration. Summed up: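 Read-out is fluorescence of a cyanine dye excluded from live cells that stains DNA of dead HepG2 cells, with signal proportional to cytotoxicity. Plates were read at 0, 8, 16, 24, 32 and 40 h after compound addition.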
Take `CCC(=O)Nc1ccc(Cl)c(Cl)c1`: the Potency result was “inactive”.

In the case of `ClCC(Cl)CCl`, the Potency entry is “inactive”. On the same count and under the same terms, the entry for `O=[N+]([O-])/N=C1\NCCN1Cc1ccc(Cl)nc1` is “inactive”. As for `ClC(Cl)(Cl)c1ccccc1`, the Potency result is “inactive”. Same read-out and setting: in the case of `CCN(CC)C(=O)C(C)Oc1cccc2ccccc12` (stereo unspecified) it was “inactive”; in that of `CC(C)(C#N)N=NC(C)(C)C#N`, “inactive”; in that of `CCCCOCC1CO1` (stereo unspecified), “inactive and 43.6 µM (active)”. Take `CS(=O)(=O)NC(=O)c1cc(Oc2ccc(C(F)(F)F)cc2Cl)ccc1[N+](=O)[O-]`: the Potency entry was “inactive”. Same read-out and setting: the figure for `CC(C)(c1ccccc1)c1ccc(O)cc1` is 24.5 µM (active); for `CC(C)Nc1ccc(Nc2ccccc2)cc1` it is “inactive and 49 µM (active)”.

Take `COP(=O)(NC(C)=O)SC` (stereo unspecified): the Potency entry is “inactive”.

For the compound `C[N+](C)(C)C`, the Potency result is “inactive”.

Turning to `CC1CC(=O)O1` (stereo unspecified), the Potency entry was “inactive”. Turning to `CCOP(=S)(OCC)OP(=S)(OCC)OCC`, the Potency entry was “inactive”.

For the compound `CNC(=S)S`, the Potency result is “inactive”. Still for that read-out and setting: in the case of `O=S(=O)(O)C(F)(F)C(F)(F)C(F)(F)C(F)(F)C(F)(F)C(F)(F)C(F)(F)C(F)(F)F` it was 18.6 µM (active) and inactive. For `CCOS(=O)(=O)OCC`, the Potency entry was “inactive”. Take `C=CC(Cl)CCl` (stereo unspecified): the “cytotoxicity increase” value was -8.6% (inactive). For the compound `C[C@]12CCC(=O)C=C1CC[C@@H]1[C@@H]2CC[C@@]2(C)[C@H]1CC[C@]2(C)O`, the Potency is 22.1 µM (active) and inactive. In the case of `CC(C)(c1ccccc1)c1ccc(O)c(C(C)(C)c2ccccc2)c1`, the Potency is 48.5 µM (active) and 43.6 µM (active). In the case of `OCCOCCO`, the Potency result is “inactive”. In the case of `CCCCC(C#N)(Cn1cncn1)c1ccc(Cl)cc1` (stereo unspecified), the Potency result was “inactive”. Same read-out and setting: in the case of `Cl` it was “inactive”; in that of `COP(=S)(OC)Oc1ccc(S(=O)(=O)N(C)C)cc1`, “inactive”. Turning to `O=C(O)c1nn(Cc2ccc(Cl)cc2Cl)c2ccccc12`, the Potency entry is “inactive and 95.2 nM (active)”. For the compound `CC(C)(O)C(=O)Nc1ccc([N+](=O)[O-])c(C(F)(F)F)c1`, the Potency entry was “inactive”. Still for that read-out and setting: the entry for `CNC(=O)Oc1cccc2c1OC(C)(C)C2` is “inactive”; for `Oc1ccc(Cl)cc1Cl` it is “inactive”; for `CC[n+]1c(-c2ccccc2)c2cc(N)ccc2c2ccc(N)cc21` it is “inactive”. The same measure, in the same setting: in the case of `N#CC(c1ccccc1)c1ccccc1` it was “inactive”; in that of `[Cl-].[Cl-].[Cl-].[Fe+3]`, “inactive”. Still for that read-out and setting: the entry for `CCCCCCCCCCCCCl` is “inactive and 13.8 µM (active)”; for `CCCCOCCOC(C)=O` it is “inactive”.

With `[CH3][Sn]([Cl])([Cl])[Cl]`, the Potency entry was “inactive”. Take `Nc1ccc([N+](=O)[O-])cc1N`: the “cytotoxicity increase” value was -14% (inactive).

As to `ClC(Cl)(Cl)Br`, the Potency entry was “inactive”. The same measure, in the same setting: in the case of `COc1ccc(C=O)cc1OC` it was “inactive”; in that of `Brc1ccc(Br)cc1`, “inactive”.
